Measurements reported in PubChem BioAssay (NCATS).
Results filed as inconclusive are left out. Active and inactive are the calls of the source. The call rests on the fitted dose curve; in most records, active means well fitted cell-killing curve with a large enough effect; inconclusive means small, poorly fitted or top-dose-only effect, or effect the other way; inactive means flat fitted curve, though single readings scatter.

Key:
Assay in all cases: Primary qHTS to identify gynecologic anti-cancer compounds using libraries of approved drugs and bioactive compounds (AID 1345084); further: nearly all actives have a fitted effect of over 55% in size
Details in all cases: Gynecologic cancer cell panel viability, ATPlite luminescence, 48 h; series mostly up to 57.5 µM
OV90 = test system: OV90
In short: (§1)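 48 h compound exposure at 37 C, 5% CO2; five-point qHTS. ATPlite luminescence readout of cell ATP.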

PA-1 = test system: PA-1
In short: as §1

SKOV3 = test system: SKOV3
In short: as §1

Tov-21-G = test system: Tov-21-G
In short: as §1

Tov112D = test system: Tov112D
In short: as §1
On the % scale 0 is the no-effect control and ±100 the full control effect.

COC(=O)CCC(=O)OC[C@]1(C)CCC[C@@]2(C)C3CC[C@]4(C)C=CC3(CCC12)C4 (stereo not given in full)
inactive: Potency (OV90) | Potency (PA-1) | Potency (SKOV3) | Potency (Tov-21-G) | Potency (Tov112D)

Cc1cn(C2C=CC(CO)O2)c(=O)[nH]c1=O (stereo not given)
inactive: Potency (OV90) | Potency (PA-1) | Potency (SKOV3) | Potency (Tov-21-G) | Potency (Tov112D)

CCC(C)C(=O)O[C@H]1CCC=C2C=C[C@H](C)[C@H](CC[C@@H](O)C[C@@H](O)CC(=O)O)[C@H]21 (stereo not given in full)
inactive: Potency (OV90) | Potency (PA-1) | Potency (SKOV3) | Potency (Tov-21-G) | Potency (Tov112D)

CC(=O)C1=CCC2C3CCC4CC(O[C@@H]5O[C@H](CO)[C@@H](O[C@@H]6O[C@@H](C)[C@H](O)[C@@H](O)[C@H]6O)[C@H](O)[C@H]5O[C@@H]5O[C@H](CO)[C@@H](O)[C@H](O)[C@H]5O)CCC4(C)C3CCC12C (stereo not given in full)
inactive: Potency (OV90) | Potency (PA-1) | Potency (SKOV3) | Potency (Tov-21-G) | Potency (Tov112D)

O=C(O[C@H]1[C@@H]2C=CO[C@@H](O[C@@H]3O[C@H](CO)[C@@H](O)[C@H](O)[C@H]3O)[C@@H]2[C@@]2(CO)O[C@@H]12)c1ccccc1
inactive: Potency (OV90) | Potency (PA-1) | Potency (SKOV3) | Potency (Tov-21-G) | Potency (Tov112D)

CCC(C)C(=O)OC1CC(C)C=C2C=CC(C)C(CCC(O)CC(O)CC(=O)O)C21 (stereo not given)
inactive: Potency (OV90) | Potency (PA-1) | Potency (SKOV3) | Potency (Tov-21-G) | Potency (Tov112D)

CC/C=C\CCO[C@@H]1O[C@H](CO)[C@@H](O)[C@H](O)[C@H]1O
inactive: Potency (OV90) | Potency (PA-1) | Potency (SKOV3) | Potency (Tov-21-G) | Potency (Tov112D)

C/C=C1\[C@H](O[C@@H]2O[C@H](CO)[C@@H](O)[C@H](O)[C@H]2O)OC=C(C(=O)OC)[C@H]1CC(=O)OC[C@H]1O[C@@H](OCCc2ccc(O)cc2)[C@H](O)[C@@H](O)[C@@H]1O
inactive: Potency (OV90) | Potency (PA-1) | Potency (SKOV3) | Potency (Tov-21-G) | Potency (Tov112D)

CC(C)c1ccc2c(c1)C(=O)CC1[C@@](C)(C(=O)O)CCC[C@]21C (stereo not given in full)
inactive: Potency (OV90) | Potency (PA-1) | Potency (SKOV3) | Potency (Tov-21-G) | Potency (Tov112D)

CC1=CC(=O)CC2C1(O)CCC(C)C21CC(c2ccoc2)OC1=O (stereo not given)
inactive: Potency (OV90) | Potency (PA-1) | Potency (SKOV3) | Potency (Tov-21-G) | Potency (Tov112D)

CC(C)=CCC[C@](C)(O[C@@H]1O[C@H](CO)[C@@H](O)[C@H](O)[C@H]1O)[C@H]1CC[C@]2(C)[C@@H]1[C@H](O)CC1[C@@]3(C)CC[C@H](O)C(C)(C)C3[C@@H](O[C@@H]3O[C@H](CO)[C@@H](O)[C@H](O)[C@H]3O[C@@H]3OC[C@@H](O)[C@H](O)[C@H]3O)C[C@]12C (stereo not given in full)
inactive: activity change, negative = cytotoxicity (OV90) -3.26% [at 11.6 µM] | activity change, negative = cytotoxicity (PA-1) 2.46% [at 11.6 µM] | activity change, negative = cytotoxicity (SKOV3) -3.65% [at 11.6 µM] | activity change, negative = cytotoxicity (Tov-21-G) -2.34% [at 11.6 µM] | activity change, negative = cytotoxicity (Tov112D) -2.93% [at 11.6 µM]

Cc1cccc(Oc2cnc(=O)[nH]c2)c1
inactive: Potency (OV90) | Potency (PA-1) | Potency (SKOV3) | Potency (Tov-21-G) | Potency (Tov112D)

C=C[C@H]1[C@H](O[C@@H]2O[C@H](CO)[C@@H](O)[C@H](O)[C@H]2O)OC=C(C(=O)OC)[C@H]1CC(=O)O
inactive: Potency (OV90) | Potency (PA-1) | Potency (SKOV3) | Potency (Tov-21-G) | Potency (Tov112D)

C[C@@H]1O[C@@H](O[C@@H]2CO[C@@H](O[C@H]3CC[C@@]4(C)C(CC[C@]5(C)C4CC=C4[C@@H]6CC(C)(C)CC[C@]6(C(=O)O[C@@H]6O[C@H](CO)[C@@H](O)[C@H](O)[C@H]6O)CC[C@]45C)[C@]3(C)CO)[C@H](O)[C@H]2O[C@@H]2O[C@H](CO)[C@@H](O)[C@H](O)[C@H]2O)[C@H](O)[C@H](O)[C@H]1O (stereo not given in full)
inactive: activity change, negative = cytotoxicity (OV90) -13.3% [at 11.6 µM] | activity change, negative = cytotoxicity (PA-1) -2.56% [at 11.6 µM] | activity change, negative = cytotoxicity (SKOV3) 6.8% [at 11.6 µM] | activity change, negative = cytotoxicity (Tov-21-G) 4.72% [at 11.6 µM] | activity change, negative = cytotoxicity (Tov112D) 0.619% [at 11.6 µM]

OC/C=C/C=C/[C@H]1Cc2cc(O)cc(O)c2O1
inactive: Potency (OV90) | Potency (PA-1) | Potency (SKOV3) | Potency (Tov-21-G) | Potency (Tov112D)

O=C(Nc1ccc(-c2ccncc2)cc1)N[C@H](CO)c1ccccc1
inactive: Potency (OV90) | Potency (PA-1) | Potency (SKOV3) | Potency (Tov-21-G) | Potency (Tov112D)

COc1ccc(C2COc3cc(O)ccc3C2)c(O)c1 (stereo not given)
inactive: Potency (OV90) | Potency (PA-1) | Potency (SKOV3) | Potency (Tov-21-G) | Potency (Tov112D)

C=CC[C@]12C[C@@H](OC)C(=O)C(OC)=C1O[C@@H](c1cc(OC)c3c(c1)OCO3)[C@@H]2C
inactive: Potency (OV90) | Potency (PA-1) | Potency (SKOV3) | Potency (Tov-21-G) | Potency (Tov112D)

CC(C)=CC/C=C(\C)[C@H]1CC[C@]2(C)[C@@H]1[C@H](O)C[C@@H]1[C@@]3(C)CC[C@H](O)C(C)(C)[C@@H]3[C@@H](O[C@@H]3O[C@H](CO)[C@@H](O)[C@H](O)[C@H]3O)C[C@]12C
inactive: Potency (OV90) | Potency (PA-1) | Potency (SKOV3) | Potency (Tov-21-G) | Potency (Tov112D)

C/C=C1\[C@H](O[C@@H]2O[C@H](CO)[C@@H](O)[C@H](O)[C@H]2O)OC=C(C(=O)OC)[C@H]1CC(=O)O
inactive: Potency (OV90) | Potency (PA-1) | Potency (SKOV3) | Potency (Tov-21-G) | Potency (Tov112D)

COc1cc(C)c(C(=O)Oc2cc(C)c(C(=O)Oc3cc(C)c(C(=O)NC(C)C(=O)O)c(O)c3)c(O[C@@H]3O[C@H](CO)[C@@H](O)[C@H](O)[C@H]3OC(C)=O)c2)c(OC)c1 (stereo not given in full)
inactive: Potency (OV90) | Potency (PA-1) | Potency (SKOV3) | Potency (Tov-21-G) | Potency (Tov112D)

C[C@@H]1O[C@@H](O[C@H]2[C@@H](OC(=O)[C@]34CCC(C)(C)CC3C3=CCC5[C@@]6(C)C[C@H](O)[C@H](O[C@@H]7O[C@H](C(=O)O)[C@@H](O)[C@H](O)[C@H]7O)[C@@](C)(C(=O)O)C6CC[C@@]5(C)[C@]3(C)CC4)OC[C@H](O)[C@@H]2O)[C@H](O)[C@H](O)[C@H]1O[C@@H]1OC[C@@H](O)[C@H](O)[C@H]1O (stereo not given in full)
inactive: activity change, negative = cytotoxicity (OV90) 7.22% [at 11.6 µM] | activity change, negative = cytotoxicity (PA-1) -35% [at 11.6 µM] | activity change, negative = cytotoxicity (SKOV3) 13.5% [at 11.6 µM] | activity change, negative = cytotoxicity (Tov-21-G) -4.55% [at 11.6 µM] | activity change, negative = cytotoxicity (Tov112D) -6.05% [at 11.6 µM]
